LmPK inhibitor = LmPK (Leishmania mexicana) enzyme inhibition; Potency, µM (highest dose often 57.5 µM), actives largely listed as inhibitors; purified LmPK, Kinase-Glo ATP luminescence, 1 h; 290,000 tested, 0.37% active; AID 1721
Target sequence (Q27686 whole entry, looked up): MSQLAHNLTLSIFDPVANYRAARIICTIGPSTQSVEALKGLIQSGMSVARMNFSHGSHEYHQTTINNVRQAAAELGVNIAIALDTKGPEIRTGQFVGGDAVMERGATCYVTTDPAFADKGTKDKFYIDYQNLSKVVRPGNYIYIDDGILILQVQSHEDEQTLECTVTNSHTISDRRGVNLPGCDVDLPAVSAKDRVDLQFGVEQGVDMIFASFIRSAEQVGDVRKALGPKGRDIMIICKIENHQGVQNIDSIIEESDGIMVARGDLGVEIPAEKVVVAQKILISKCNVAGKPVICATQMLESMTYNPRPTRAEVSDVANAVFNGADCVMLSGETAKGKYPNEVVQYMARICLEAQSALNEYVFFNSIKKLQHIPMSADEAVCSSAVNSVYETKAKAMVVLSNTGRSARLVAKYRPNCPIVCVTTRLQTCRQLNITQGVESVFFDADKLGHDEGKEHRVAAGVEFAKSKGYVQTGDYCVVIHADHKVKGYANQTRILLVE
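ATP generated from ADP (0.1 mM) and PEP (0.5 mM) by 0.1 nM LmPK over 1 h at room temperature (pH 7.2 imidazole buffer) was detected by coupled luciferase luminescence. Values were normalized to uninhibited and no-enzyme wells.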
SARS PLP yeast = SARS-CoV PLP inhibition in yeast; Potency, µM (top dose mostly 32.9 µM), most hits filed as activators; AID 485353; 330,000 tested, 0.19% active; S. cerevisiae expressing SARS-CoV PLpro, growth rescue; calls by dose curve; also: nearly all actives have a fitted effect of over 55% in size
Tb PYK inh = blocks Trypanosoma brucei pyruvate kinase. AID 624173. Q57TT1. Potency, µM (titrated, usually from 76.8 µM), most hits filed as inhibitors. TbPYK enzyme, Kinase-Glo Plus ATP luminescence, 45 min. 410,000 tested, 0.12% active; also: nearly all actives have a fitted effect of over 50% in size
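ADP (130 uM final) triggers the TbPYK reaction after compound addition; incubation is 45 min at room temperature. Kinase-Glo Plus is then added and luminescence imaged. Normalized data are fitted to concentration-effect curves.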
CHX counter = affects cycloheximide protein synthesis inhibition readout, counter-screen. cell reporter, cycloheximide protein synthesis inhibition counterscreen. max response, %. 300,000 tested, 12% active. AID 2314; in the data active = max response mostly above about 13%, no sharp cut-off; inactive = mostly below about 14%; also: read at 38.3 µM for the half of the compounds with a filed dose
NS1 inh = blocks influenza NS1 protein function. AID 2326. 270,000 tested, 0.4% active. Potency, µM (highest dose often 46.1 µM); calls by dose curve; also: actives are rising curves; nearly all actives have a fitted effect of over 50% in size
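Growth recovery, yeast-based: influenza A NS1 expressed in S. cerevisiae causes slow growth, and suppressors are detected by OD600. The parent strain without NS1 is used as positive control.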
Shiga inhibitor = inhibitors of Shiga toxin in Vero cells; 290,000 tested, 9.2% active; inhibition, % at 38.7 µM; Vero cells, Shiga toxin protein synthesis inhibition reporter; in the data active = inhibition mostly above about 28%, no sharp cut-off; inactive = mostly below about 43%
Of the large screens only hits and unclear results are named; the others gave an inactive call. This excerpt belongs to a sample that is enriched for hits. Unless noted, calls follow the shape of the dose curve; as a rule, active = well fitted curve in the direction sought with a large enough effect; inconclusive = small, poorly fitted or top-dose-only effect, or another doubt; inactive = no such curve, though single readings can be large; an effect the other way counts as inactive or inconclusive.

CC(=O)N[C@@H]1[C@@H](O)[C@@H]2OC(c3ccccc3)OC[C@H]2O[C@@H]1N=[N+]=[N-] (some centres undefined)	none
COc1ccc(-c2cc(C(=O)c3c(N)n(C)c(=O)n(C)c3=O)c3ccccc3n2)cc1	CHX counter 18
CCOc1ccc(OCc2ccc(C(=O)NCc3ccncc3)o2)cc1	CHX counter 17
Cc1ccc(Cl)cc1N1CCN(S(=O)(=O)c2ccc3c(c2)CCN3C(=O)C2CCC2)CC1	none (no result: LmPK inhibitor, SARS PLP yeast, CHX counter, NS1 inh, Shiga inhibitor)
Nc1cccc(OCc2nc(N)nc(N)c2-c2ccc(Cl)cc2)c1	none (no result: LmPK inhibitor, SARS PLP yeast, Tb PYK inh, CHX counter, Shiga inhibitor)
NNC(=O)COc1ccccc1[N+](=O)[O-]	CHX counter 25
CCCNC(=O)COc1ccccc1[N+](=O)[O-]	none
S=C(Nc1ccccc1)Nc1ccc(Cl)cn1	CHX counter 25
CC(=O)N(CCN(C)C)c1nc2cc3c(cc2s1)OCCO3	CHX counter 30.8, Shiga inhibitor 65.6
Cc1ccc2cc3cc(C(=O)N4CCCCC4C)oc3nc2c1 (centres undefined)	CHX counter 21, Shiga inhibitor 61
CCOC(=O)c1[nH]c(C)c(C(=O)NCc2ccccc2Cl)c1C	none (no result: LmPK inhibitor, SARS PLP yeast, CHX counter, NS1 inh, Shiga inhibitor)
CCOC(CNCc1cc(C)c2[nH]c3ccccc3c2c1C)OCC	none (no result: LmPK inhibitor, SARS PLP yeast, CHX counter, NS1 inh, Shiga inhibitor)
C=CCn1c(SCc2nc3ccccc3[nH]2)nnc1-c1ccccn1	CHX counter 27
c1ccc(-c2nnc(CSc3nncs3)o2)cc1	CHX counter 46, Shiga inhibitor 63
COc1ccc(-c2csc(NC3CCCCC3)n2)c(OC)c1	CHX counter 26.3, Shiga inhibitor 59.7
O=C(NCCCN1CCN(c2ccc(F)cc2)CC1)c1sc2ncccc2c1-n1cccc1	none (no result: LmPK inhibitor, SARS PLP yeast, CHX counter, NS1 inh, Shiga inhibitor)
COc1ccccc1NC(=O)C1=C(C)NC2=C(C(=O)CC(c3ccc(OC)c(OC)c3)C2)C1c1coc2ccccc2c1=O (centres undefined)	none
O=C(N/N=C/c1ccc(OC2CSC2)cc1)c1ccccc1	CHX counter 50, Shiga inhibitor 127
O=C(CCSCCc1ccccn1)Nc1ccc(Cl)cn1	none
CCNC(=O)COC(=O)c1cc(-c2ccc(OC)cc2)nc2ccccc12	LmPK inhibitor inconclusive
COc1ccc(/C=C2\N=C(SC)N(c3ccccc3OC)C2=O)cc1	CHX counter 25 (no result: NS1 inh)
CCN1CCN(c2cc(C)c3cc(NC(=O)c4ccccc4F)ccc3n2)CC1	none
CCn1ncc(Br)c1C(=O)Nc1nccs1	none
Cc1ccccc1-c1cnc(C(O)c2ccc(Cl)cc2)[nH]1 (centres undefined)	none (no result: LmPK inhibitor, SARS PLP yeast, CHX counter, NS1 inh, Shiga inhibitor)
CCCOc1ccc(-c2nc(SCC(=O)c3ccc(Cl)cc3)n[nH]2)cc1	none (no result: LmPK inhibitor, SARS PLP yeast, CHX counter, NS1 inh, Shiga inhibitor)
O=C(CCCc1ccccc1)NCc1cn2ccsc2n1	CHX counter 16.9
CC(=O)Oc1cccc(/C=C2\C=C(c3ccc(C)cc3)OC2=O)c1	CHX counter 17.2
COc1ccc2nc(NNC(=O)C3COc4ccccc4O3)sc2c1 (centres undefined)	CHX counter 13, Shiga inhibitor 55
O=C1/C(=C/c2ccccc2)CCCc2ccccc21	LmPK inhibitor inconclusive, CHX counter 63.2, Shiga inhibitor 95.7
CCc1nc2c(OCc3ccc(OC)cc3)cccn2c1N(C)C(=O)C(C)C	none (no result: LmPK inhibitor, SARS PLP yeast, CHX counter, NS1 inh, Shiga inhibitor)
O=C(CSc1ncccn1)c1ccccc1Br	CHX counter 25.9, Shiga inhibitor 35.3
O=C1CC(c2ccco2)CC(O)=C1C=Nc1ccc(Br)cc1 (centres undefined)	none
CN1CCN(S(=O)(=O)c2ccc(N3CCc4ccccc4C3)nc2)CC1	none (no result: NS1 inh)
Cc1ccc(C2=N/C(=C\c3c(C)nn(-c4ccccc4)c3N3CCCC3)C(=O)O2)cc1	none
CCCC(=O)OC1=CN(Cc2ccccc2)S(=O)(=O)c2ccccc21	none (no result: LmPK inhibitor, SARS PLP yeast, CHX counter, NS1 inh, Shiga inhibitor)
CN(C)C=NC(=O)c1cc2c(n(-c3ccccc3)c1=O)CC(C)(C)CC2=O	none (no result: LmPK inhibitor, SARS PLP yeast, CHX counter, NS1 inh, Shiga inhibitor)
Cc1c(C)n(C)c2ccc(C(=O)NCCc3ccco3)cc12	CHX counter 39, Shiga inhibitor 69
Cn1cc(S(=O)(=O)N2CCCCCC2)cc1C(=O)N1CCN(c2ccc(Cl)cc2)CC1	none (no result: LmPK inhibitor, SARS PLP yeast, CHX counter, NS1 inh, Shiga inhibitor)
O=C(C[n+]1ccccc1)Nc1nc2ccccc2s1	CHX counter 21
CCc1nc2oc3ccc(C)cc3c(=O)c2cc1C(=O)OC	CHX counter 24, Shiga inhibitor 30
CC(=O)Nc1ccc(OC(=O)c2ccccc2N)cc1	CHX counter 19.2
O=C(Nc1ccc(-c2csnn2)cc1)C(Cl)(Cl)Cl	CHX counter 37, Shiga inhibitor 111
O=S(=O)(N/N=C/c1cn(Cc2ccccc2)c2ccccc12)c1ccccc1	Shiga inhibitor 51

Bioassay records: PubChem BioAssay, National Center for Advancing Translational Sciences (NCATS)
